Measured values published in PubChem BioAssay (NCATS).
Results filed as inconclusive are left out. Entries that show only a call come without a potency. A structure can be active in one record and inactive in another. Active and inactive are the calls of the source. Unless noted, calls come from the whole dose curve; as a rule, active = well fitted curve in the direction sought with a large enough effect; inconclusive = small, poorly fitted or top-dose-only effect, or another doubt; inactive = no such curve, though single readings can be large; an effect the other way counts as inactive or inconclusive.

How the values were obtained:
[1] = qHTS for Inhibitors of Plasmodium falciparum (DD2) proliferation (AID 504314); note: potency is the fitted concentration of half-maximal effect;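 for activity, negative = inhibition: parasite DNA measured by SYBR Green fluorescence after red cell lysis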
Procedure, shortened: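 Normalization used 0.29 uM artemisinin as full inhibition and DMSO as baseline. Parasitized erythrocytes were exposed to compounds for 72 h (37C, 5% CO2), then lysed with saponin/Triton buffer containing SYBR Green I.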

[2] = qHTS for Inhibitors of Plasmodium falciparum (HB3) proliferation (AID 504318); note: nearly all actives have a fitted effect of over 60% in size; note: potency is the fitted concentration of half-maximal effect
Procedure, shortened: (§1)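 Parasite growth measured as SYBR Green DNA fluorescence (ex 485, em 535 nm) after overnight lysis following 72 h culture at 37 °C, 0.3% parasitemia, 2.5% hematocrit. Values normalized against DMSO and 0.29 uM artemisinin controls, with plate-stack correction.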

[3] = qHTS for Inhibitors of Plasmodium falciparum (CP250) proliferation (AID 504320)
Procedure, shortened: as §1

[4] = target: Atrial natriuretic peptide receptor 1 (Homo sapiens) (UniProt P16066); test: Natriuretic polypeptide receptor (hNpr1) antagonism - Pilot CMLD screen (AID 1347052; calls by dose curve;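 note: HEK293 cells with hNpr1 stimulated by hNppA peptide at 0.1 nM; cGMP level read as GloSensor luciferase luminescence after agonist stimulation; series mostly up to about 9.2 µM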)
[5] = target: Cytochrome P450 2C9 (Homo sapiens) (UniProt P11712); test: qHTS Assay for Inhibitors and Substrates of Cytochrome P450 2C9 (AID 883); note: nearly all actives have a fitted effect of over 60% in size
Procedure, shortened: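 Human CYP2C9 (10nM) hydroxylated Luciferin-H (100uM, at its KM) to luciferin in 25mM KPO4. Compound was preincubated 10 min at 37C, then NADPH regeneration started a 60 min reaction at 37C. Luminescence was read after detection reagent, normalized to 57uM sulphaphenazole.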

[6] = target: Cytochrome P450 3A4 (Homo sapiens) (UniProt P08684); test: qHTS Assay for Inhibitors and Substrates of Cytochrome P450 3A4 (AID 884); note: series mostly up to about 57 µM; nearly all actives have a fitted effect of over 50% in size
Procedure, shortened: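 Luminescent readout of luciferin produced by CYP3A4 (20 nM) dealkylation of Luciferin-PPXE, 25 uM (its KM). NADPH-driven reaction ran 60 min at RT after 10 min compound preincubation; data scaled to 57 uM ketoconazole as 100% inhibition.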

[7] = target: Cytochrome P450 2D6 (Homo sapiens) (UniProt P10635); test: qHTS Assay for Inhibitors and Substrates of Cytochrome P450 2D6 (AID 891);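 note: luciferin methyl ether substrate demethylated by CYP2D6 with NADPH regeneration; nearly all actives have a fitted effect of over 60% in size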
Procedure, shortened: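 Luminescent read-out of luciferin formed by 5 nM human CYP2D6 demethylating 30 uM Luciferin-ME EGE (Km level) over 60 min at room temperature after NADPH regeneration addition. Data normalized to full inhibition by 1.43 uM quinidine.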

[8] = target: Cytochrome P450 2C19 (Homo sapiens) (UniProt P33261); test: qHTS Assay for Inhibitors and Substrates of Cytochrome P450 2C19 (AID 899); note: nearly all actives have a fitted effect of over 60% in size
Procedure, shortened: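 Human CYP2C19 (5nM) with Luciferin-H EGE at 10uM (its KM) in 50mM KPO4 was preincubated with compound for 10 min at 37C. NADPH regeneration started a 60 min 37C reaction. Luciferin was read by luminescence, normalized to 57uM ketoconazole.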

[9] = qHTS for Inhibitors of Plasmodium falciparum (7G8) proliferation (AID 504316); note: series mostly up to about 6.7 µM; nearly all actives have a fitted effect of over 65% in size
Procedure, shortened: as §1

[10] = qHTS for Inhibitors of Plasmodium falciparum (GB4) proliferation (AID 504315); note: nearly all actives have a fitted effect of over 50% in size
Procedure, shortened: as §1

Chain of Atrial natriuretic peptide receptor 1 (Homo sapiens) (P16066 whole entry, looked up): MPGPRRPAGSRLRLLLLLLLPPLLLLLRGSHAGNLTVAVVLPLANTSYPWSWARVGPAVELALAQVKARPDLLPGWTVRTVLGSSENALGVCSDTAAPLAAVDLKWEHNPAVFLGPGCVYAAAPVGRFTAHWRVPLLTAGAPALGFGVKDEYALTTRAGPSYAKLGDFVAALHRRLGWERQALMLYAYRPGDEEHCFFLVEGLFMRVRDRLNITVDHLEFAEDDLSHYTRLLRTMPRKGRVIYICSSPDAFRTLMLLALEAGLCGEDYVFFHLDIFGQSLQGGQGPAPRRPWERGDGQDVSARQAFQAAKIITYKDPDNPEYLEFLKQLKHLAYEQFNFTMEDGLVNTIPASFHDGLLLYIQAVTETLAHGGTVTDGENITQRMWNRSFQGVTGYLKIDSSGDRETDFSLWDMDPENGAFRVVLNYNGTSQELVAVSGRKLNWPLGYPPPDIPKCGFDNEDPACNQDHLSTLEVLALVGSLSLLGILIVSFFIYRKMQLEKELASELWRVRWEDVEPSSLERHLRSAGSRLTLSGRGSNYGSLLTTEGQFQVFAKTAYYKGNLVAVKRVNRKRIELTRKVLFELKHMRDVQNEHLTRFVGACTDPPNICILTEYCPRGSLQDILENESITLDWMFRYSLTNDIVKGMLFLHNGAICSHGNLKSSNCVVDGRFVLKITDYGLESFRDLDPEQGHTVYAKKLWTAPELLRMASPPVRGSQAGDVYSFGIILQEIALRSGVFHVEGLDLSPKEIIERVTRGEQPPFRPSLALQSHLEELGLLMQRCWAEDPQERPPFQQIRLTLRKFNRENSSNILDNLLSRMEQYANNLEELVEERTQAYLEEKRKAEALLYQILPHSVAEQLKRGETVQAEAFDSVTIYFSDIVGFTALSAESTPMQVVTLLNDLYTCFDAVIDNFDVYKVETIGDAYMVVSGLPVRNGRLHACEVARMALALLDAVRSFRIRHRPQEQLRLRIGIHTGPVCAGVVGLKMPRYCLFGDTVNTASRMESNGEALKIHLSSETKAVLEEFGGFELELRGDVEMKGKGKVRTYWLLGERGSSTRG
Chain of Cytochrome P450 2C19 (Homo sapiens) (P33261 whole entry, looked up): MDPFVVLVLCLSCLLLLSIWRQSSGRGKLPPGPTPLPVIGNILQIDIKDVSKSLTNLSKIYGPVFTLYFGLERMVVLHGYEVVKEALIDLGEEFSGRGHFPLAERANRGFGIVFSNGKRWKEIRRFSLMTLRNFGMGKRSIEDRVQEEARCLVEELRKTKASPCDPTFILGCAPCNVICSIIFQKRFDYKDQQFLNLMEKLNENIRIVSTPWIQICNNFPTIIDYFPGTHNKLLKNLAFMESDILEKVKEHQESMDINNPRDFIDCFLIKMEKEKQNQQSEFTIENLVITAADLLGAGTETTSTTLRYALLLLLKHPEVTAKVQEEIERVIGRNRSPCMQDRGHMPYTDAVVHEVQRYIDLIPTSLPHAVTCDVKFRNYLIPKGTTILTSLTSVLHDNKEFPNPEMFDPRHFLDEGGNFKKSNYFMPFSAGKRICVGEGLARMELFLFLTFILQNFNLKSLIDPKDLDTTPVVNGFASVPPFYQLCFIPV
Chain of Cytochrome P450 3A4 (Homo sapiens) (P08684 whole entry, looked up): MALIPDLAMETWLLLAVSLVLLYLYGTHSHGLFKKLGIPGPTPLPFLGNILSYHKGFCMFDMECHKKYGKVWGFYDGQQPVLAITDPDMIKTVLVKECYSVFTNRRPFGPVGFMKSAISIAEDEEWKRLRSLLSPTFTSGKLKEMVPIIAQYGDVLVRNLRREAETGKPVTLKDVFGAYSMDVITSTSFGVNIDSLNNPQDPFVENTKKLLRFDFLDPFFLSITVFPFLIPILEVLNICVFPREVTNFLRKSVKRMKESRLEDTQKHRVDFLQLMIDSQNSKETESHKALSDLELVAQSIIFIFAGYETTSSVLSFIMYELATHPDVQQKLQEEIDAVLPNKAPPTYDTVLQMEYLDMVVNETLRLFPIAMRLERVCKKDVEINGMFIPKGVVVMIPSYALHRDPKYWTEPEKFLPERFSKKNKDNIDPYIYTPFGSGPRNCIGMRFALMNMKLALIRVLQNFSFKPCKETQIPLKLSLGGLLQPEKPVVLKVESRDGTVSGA
Chain of Cytochrome P450 2C9 (Homo sapiens) (P11712 whole entry, looked up): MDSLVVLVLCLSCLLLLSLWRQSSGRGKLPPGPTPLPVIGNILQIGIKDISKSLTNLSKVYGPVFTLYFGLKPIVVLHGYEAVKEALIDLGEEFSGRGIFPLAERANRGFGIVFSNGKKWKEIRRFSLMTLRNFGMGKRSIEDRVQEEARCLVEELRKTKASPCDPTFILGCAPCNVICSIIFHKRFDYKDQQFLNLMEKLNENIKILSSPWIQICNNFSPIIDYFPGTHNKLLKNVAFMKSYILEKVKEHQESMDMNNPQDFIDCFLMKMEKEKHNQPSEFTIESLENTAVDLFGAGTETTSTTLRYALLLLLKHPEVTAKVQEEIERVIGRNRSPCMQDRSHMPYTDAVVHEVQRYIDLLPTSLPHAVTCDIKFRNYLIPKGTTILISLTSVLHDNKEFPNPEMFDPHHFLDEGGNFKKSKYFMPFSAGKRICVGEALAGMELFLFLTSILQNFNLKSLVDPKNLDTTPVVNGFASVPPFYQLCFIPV
Chain of Cytochrome P450 2D6 (Homo sapiens) (P10635 whole entry, looked up): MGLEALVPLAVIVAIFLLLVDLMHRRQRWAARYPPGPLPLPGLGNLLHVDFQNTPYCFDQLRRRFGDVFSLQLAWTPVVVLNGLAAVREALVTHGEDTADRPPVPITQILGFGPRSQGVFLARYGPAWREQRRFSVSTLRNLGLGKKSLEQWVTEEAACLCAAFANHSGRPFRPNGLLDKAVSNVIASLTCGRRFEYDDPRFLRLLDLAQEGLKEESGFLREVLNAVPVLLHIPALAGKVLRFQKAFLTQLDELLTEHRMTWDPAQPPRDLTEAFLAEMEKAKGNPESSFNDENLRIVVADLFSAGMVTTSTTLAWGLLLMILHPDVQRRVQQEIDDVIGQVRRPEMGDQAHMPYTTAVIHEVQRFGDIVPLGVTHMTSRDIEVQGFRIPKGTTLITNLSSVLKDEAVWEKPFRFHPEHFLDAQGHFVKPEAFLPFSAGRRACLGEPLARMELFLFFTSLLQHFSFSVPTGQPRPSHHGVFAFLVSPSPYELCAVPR

C=CCOC(=O)N[C@@H](c1ccccc1)[C@@H](C)[N+](=O)[O-]
Potency [1]: inactive
Potency [2]: inactive
Potency [3]: inactive
Potency [4]: inactive

COC(=O)CC=C1c2ccccc2[C@@H](NC(=O)OC)[C@@H]1C
Potency [1]: inactive
Potency [2]: inactive
Potency [3]: inactive
Potency [4]: inactive

COC(=O)C1=C(C)N(Cc2ccccc2)C(=NCc2ccccc2)NC1c1ccccc1 (stereo not drawn)
Potency [1]: inactive
Potency [2]: inactive
Potency [3]: inactive
Potency [4]: inactive

CC1(O)C(=O)C=C2C=C(CCCCOCc3ccccc3)OC=C2C1=O (stereo not drawn)
activity change, negative = inhibition [5]: -27.6% [at 11.4 µM] (inactive)
activity change, negative = inhibition [6]: -25.3% [at 11.4 µM] (inactive)
activity change, negative = inhibition [7]: -3.73% [at 11.4 µM] (inactive)
activity, negative = inhibition [8]: -23.3% [at 11.4 µM] (inactive)
Potency [1]: inactive
Potency [9]: inactive
Potency [3]: inactive
Potency [4]: inactive

CCCCC[C@]12Cc3cc(OC)c(OC)cc3[C@H](O1)c1c(cc(C)n(-c3ccccc3)c1=O)O2
Potency [1]: inactive
Potency [2]: 2.94 µM (active) and inactive
Potency [3]: inactive
Potency [4]: inactive

COC(=O)CC=C1c2ccc3c(c2[C@@H](OC)[C@@H]1C)OCO3
Potency [1]: inactive
Potency [9]: inactive
Potency [3]: inactive
Potency [4]: inactive

COc1cc2c(cc1OC)[C@@H]1O[C@](CCCCN3C(=O)c4ccccc4C3=O)(C2)OC2=C1C(=O)OC1(CCCCC1)C2
Potency [1]: 1690 nM (active)
Potency [2]: 1.9 µM (active)
Potency [3]: inactive
Potency [4]: inactive

CC1=CC[C@@H](COc2ccccc2)O[C@@]2(C1)C(=O)Nc1ccccc12
Potency [1]: inactive
Potency [2]: inactive
Potency [3]: inactive
Potency [4]: inactive

C=C(C)C(O)C=Cc1ccccc1OC (stereo not drawn)
Potency [1]: inactive
Potency [2]: inactive
Potency [3]: inactive
Potency [4]: inactive

CC#CCC1(C(=O)OC)C(=O)NC[C@H]1c1ccccc1 (stereo partly drawn)
Potency [1]: inactive
Potency [2]: inactive
Potency [3]: inactive
Potency [4]: inactive

COC(=O)C(c1ccc(OC)c(OC)c1)C1c2ccccc2C=C(C)N1C(=O)OC (stereo not drawn)
Potency [1]: inactive
Potency [9]: inactive
Potency [3]: inactive
Potency [4]: inactive

COC1(C#C[C@@H]2C=C[C@H](OC(C)=O)[C@@H](COC(C)=O)O2)CCCCC1
Potency [1]: inactive
Potency [9]: inactive
Potency [3]: inactive
Potency [4]: inactive

CC(=O)OC[C@H]1O[C@@H](ON=C(C)CCC(=O)OC[C@H]2O[C@H](C#Cc3ccccc3)C=C[C@H]2Oc2ccc(C)cc2)[C@H](OC(C)=O)[C@@H](OC(C)=O)[C@H]1OC(C)=O
Potency [1]: inactive
Potency [2]: inactive
Potency [3]: inactive
Potency [4]: inactive

CCOC(=O)CN1C(=O)NC(c2ccc(Br)cc2)C(C(C)=O)=C1C (stereo not drawn)
Potency [1]: inactive
Potency [2]: inactive
Potency [3]: inactive
Potency [4]: inactive

CCCCC1=CC2=C(c3ccco3)C(=O)C(C)(OC(=O)c3ccc(OC)cc3)C(=O)C2=CN1CCc1ccccn1 (stereo not drawn)
Potency [1]: inactive
Potency [9]: inactive
Potency [3]: inactive
Potency [4]: inactive

CCCCCCCC1=Cc2ccccc2C(CC(=O)c2ccccc2)N1C(=O)OC (stereo not drawn)
activity, negative = inhibition [1]: -4.11% [at 1.12 µM] (inactive)
Potency [3]: inactive
Potency [4]: inactive

COC1=C[C@H](C(=O)NCc2ccccn2)[C@@]2(C)Cc3ccccc3[C@@H]2CC1=O
Potency [1]: inactive
Potency [3]: inactive
Potency [4]: inactive

Cc1cc(C)c(-c2cc([C@H](C)ON=C[C@@H](C)[C@H](OCc3ccccc3)C(C)C)on2)c(C)c1
Potency [1]: inactive
Potency [2]: inactive
Potency [3]: inactive
Potency [4]: inactive

COC(=O)[C@H]1[C@@H](c2ccccc2)NC(=O)O[C@@H]1C
Potency [1]: inactive
Potency [2]: inactive
Potency [4]: inactive

COc1cccc(C(CC2=CCCCC2)NC(=O)C(F)(F)F)c1 (stereo not drawn)
Potency [1]: inactive
Potency [2]: inactive
Potency [3]: inactive
Potency [4]: inactive

COc1ccc2c(c1)[C@@]1(OCCC=C[C@@H]1C)C(=O)N2CC=C(C)CCC=C(C)C
Potency [1]: inactive
Potency [2]: inactive
Potency [3]: inactive
Potency [4]: inactive

CCCCc1cc2c(cn1)=C(OC(=O)c1cnc3ccccc3n1)C(C)(OC(=O)CC)C(=O)C=2 (stereo not drawn)
activity, negative = inhibition [1]: 2.28% [at 1.12 µM] (inactive)
Potency [3]: inactive
Potency [4]: inactive

C=C(C)CCCN1C=C(C(=O)OCC)C(c2ccccc2)NC1=O (stereo not drawn)
Potency [1]: inactive
Potency [2]: inactive
Potency [3]: inactive
Potency [4]: inactive

COCCN1C(=S)NC(c2cccc(F)c2)C(C(=O)OC)=C1C (stereo not drawn)
Potency [1]: inactive
Potency [2]: inactive
Potency [3]: inactive
Potency [4]: inactive

CC(Nc1oc(-c2ccccc2)nc1-c1ccccc1)c1ccccc1 (stereo not drawn)
Potency [1]: inactive
Potency [2]: inactive
Potency [3]: inactive
Potency [4]: inactive

Cc1ccccc1Nc1oc(-c2ccccc2)nc1C=Cc1ccccc1
Potency [1]: inactive
Potency [3]: inactive
Potency [4]: inactive

CC12C=C(C=CCCc3ccco3)C(C)(C1)[C@H](CCc1ccco1)CC2=O (stereo partly drawn)
Potency [10]: inactive
Potency [4]: inactive

COCOc1ccc(Br)cc1C(=O)[C@@H]1O[C@@H]1c1cccc(OC)c1
Potency [10]: inactive
Potency [4]: inactive

COc1ccc2c(c1)[C@@H](NC(=O)C(F)(F)F)C1CCCCC21c1ccccc1 (stereo partly drawn)
Potency [1]: inactive
Potency [3]: inactive
Potency [4]: inactive

COc1ccc2c(c1)[C@@]1(OCCC=C[C@@H]1C)C(=O)N2Cc1ccc(F)cc1
Potency [1]: inactive
Potency [3]: inactive
Potency [4]: inactive
